Hits are enriched below; roughly 3.8% of the tested compounds scored in any of these assays.
S2 tox – Viability Counterscreen for Primary qHTS for Inhibitors of ATXN expression; S2 cells (HEK-293 line with an ATXN2-luciferase reporter) viability, CellTiter-Fluor protease fluorescence, 24 h; 400,000 compounds, 0.49% hits; Potency, µM (highest dose often 56.7 µM), actives largely listed as cytotoxic; further: nearly all actives have a fitted effect of over 40% in size
HepG2 viability – qHTS for Inhibitors of TGF-b: Cytotox Counterscreen; HepG2 CAGA-GFP viability, ATP luminescence, 18 h; 410,000 compounds, 0.76% hits; Potency, µM (titrated, usually from 46.1 µM), inactives show at the top dose activity change, negative = cytotoxicity, hits mostly cytotoxic
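HepG2 CAGA-GFP cells (1000/well, DMEM with 1% FBS) received compound, then TGF-beta at 500 pg/mL final, and were incubated 18 hours at 37 degrees C. Viability was read by CellTiter-Glo luminescence. Media-only wells were set as complete cell-killing and DMSO as no toxicity.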
HT1080-NT tox – qHTS for induction of synthetic lethality in tumor cells producing 2HG: qHTS for the HT-1080-NT fibrosarcoma cell line | Potency, µM (top dose mostly 46.1 µM), without a hit: at the highest dose activity, negative = less viability, usual class: cytotoxic | HT-1080-NT fibrosarcoma viability, CellTiter-Glo ATP luminescence, 48 h | AID 686970, 2013 | 360,000 compounds, 1.6% hits;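 further: NT is the 2HG producing partner of a matched IDH1 knockdown line; 0% = DMSO-treated cells and -100% = media-only wells without cells; nearly all actives have a fitted effect of over 55% in size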
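Compounds were tested in concentration-response format on HT-1080-NT cells for 48 hours at 37 degrees C. Cell viability came from CellTiter-Glo luminescence; curves were classified by r2, response magnitude and activity.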
TGFb inhibitor – qHTS for Inhibitors of TGF-b. HepG2 CAGA-GFP TGF-b/SMAD3 reporter, GFP fluorescence, 18 h; TGF-beta stimulated, 500 pg/mL final. Potency, µM (doses to about 46.1 µM), without a hit: at the highest dose activity, negative = inhibition, hits mostly inhibitors. 410,000 compounds, 1.2% hits; further: on the % scale 0 is the no-effect control and ±100 the full control effect; nearly all actives have a fitted effect of over 65% in size
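HEPG2 CAGA-GFP cells (1000/well, DMEM with 1% FBS) were pre-incubated 2 h at 37 degrees C, given compound by pin tool, then stimulated with TGF-beta at 500 pg/mL final for 18 h before per-cell GFP fluorescence imaging.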
HT1080 IDH1KD tx – qHTS for induction of synthetic lethality in tumor cells producing 2HG: qHTS for the HT-1080-IDH1KD cell line | HT-1080 IDH1 knockdown viability, ATP luminescence, 48 h | Potency, µM (doses to about 46.1 µM), for the others: at the highest dose activity, negative = toxicity, most hits filed as cytotoxic | 360,000 compounds, 2% hits | AID 686971, 2013;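 further: 0% = DMSO wells and -100% = cell-free medium wells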
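Using the IDH1-knockdown HT-1080 line run in the same batch and compound series as the NT line, viability after 48 h at 37 °C was determined by CellTiter-Glo luminescence and expressed as % activity.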
ATXN2 expr inh – Primary qHTS for Inhibitors of ATXN expression; 360,000 compounds, 0.72% hits; HEK-293 ATXN2-luciferase reporter, luminescence, 24 h; Potency, µM (top dose mostly 57 µM), inactives show at the highest dose activity change, negative = inhibition, usual class: inhibitors; AID 1745845, 2022; further: on the % scale 0 is the no-effect control and ±100 the full control effect; nearly all actives have a fitted effect of over 55% in size
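ATXN2-luciferase reporter cells (luciferase flanked by upstream and downstream ATXN2 gene portions) were treated 24 h at 37 °C with compounds at up to 57 uM. SteadyGlo luminescence gave expression; GF-AFC fluorescence gave viability.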
Active calls of the source: *; i = inactive; ? = inconclusive; · = not tested or not shown; ! = repeats disagree. The call rests on the fitted dose curve; in most records, active means well fitted curve in the direction sought with a large enough effect; inconclusive means small, poorly fitted or top-dose-only effect, or another doubt; inactive means no such curve, though single readings can be large; an effect the other way counts as inactive or inconclusive. Potency means the concentration at half of the fitted maximal effect.

SMILES	S2 tox	HepG2 viability	HT1080-NT tox	TGFb inhibitor	HT1080 IDH1KD tx	ATXN2 expr inh
O=C1/C(=C/c2ccccc2)NC(=S)N1C(c1ccccc1)c1ccccc1	?	-58%	?	-1%	9.2µM*	-16%
O=C(COCc1cc(-c2ccc3c(c2)OCO3)on1)Nc1cccc(O)c1	·	-4%	·	-30%	·	·
CN(C1=C(N2CCCCC2)C(=O)c2ccccc2C1=O)c1ccccc1	?	-26%	?	18µM*	?	-8%
Cc1ccc(N=C2C(=O)Nc3ccc(Br)cc32)cc1	i	-17%	?	0%	?	-14%
CCC(C)c1ccc(NC(=S)NC2CCN(Cc3ccccc3)CC2)cc1 (stereo not drawn)	?	14µM*	18µM*	10µM*	?	?
CCOc1ccccc1NC(=O)c1nc2nc(C)cc(C(F)F)n2n1	·	-31%	·	0%	·	·
Cc1ccccc1C=Nc1ccccc1C(N)=O	i	4%	16µM*	?	16µM*	-4%
N[C@H]1CN(c2c(F)cc3c(=O)c(C(=O)O)cn(C4C[C@@H]4F)c3c2Cl)CC12CC2 (stereo partly drawn)	i	·	·	·	·	-1%
C(=Nc1ccc(/C=C/c2ccnc3ccccc23)cc1)c1ccc2c(c1)OCO2	·	-37%	·	0%	·	·
O=C(CSc1nnc(CNC(=O)c2ccccc2)n1-c1cccc(Cl)c1)Nc1ccccc1F	i	-3%	·	?	·	-6%
CCOc1ccc(NC(=O)c2cc3ccccc3cc2OC)cc1	i	1%	?	-20%	23µM*	21%
CCC1CN(CCNC(=O)C(C)(C)O)Cc2cc(OC)ccc2O1 (stereo not drawn)	i	·	·	·	·	·
CNCCC=C1c2ccccc2C=Cc2ccccc21	?	-25%	21µM*	-2%	15µM*	-13%
CC(C)(C)C(=O)Nc1ccc(/C=C/C(=O)c2ccco2)cc1	?	-15%	?	?	23µM*	61%
COc1cc(-c2noc(C)c2/C=C/c2ccc(N)cc2)cc(OC)c1OC	?	-16%	0.58µM*	?	0.92µM*	-5%
Cc1c(Br)c([N+](=O)[O-])nn1CC(=O)Nc1ccc(C(C)C)cc1	i	-27%	-28%	?	23µM*	-6%
Cc1ccc(NC(=O)CC2OC(=O)c3ccccc32)cc1S(=O)(=O)N1CCCCCC1 (stereo not drawn)	?	-4%	2%	-17%	5%	-3%
CC(=O)N(Cc1ccc2c(c1)OCO2)Cc1cc2ccc(C)cc2nc1-c1cccc(C)c1	i	·	·	·	·	·
CCC1C(c2ccccc2)N(C)C(c2ccccc2)CC1(O)c1ccccc1 (stereo not drawn)	?	13µM*	?	?	16µM*	-6%
CCCCOc1ccc(CC(=O)N(C)O)cc1	·	0%	·	16%	·	·
CCN(CC)CCCCNc1ncc2cc(-c3cc(OC)cc(OC)c3)c(NC(=O)NC(C)(C)C)nc2n1	8.9µM*	14µM*	16µM*	?	9.2µM*	?
Cc1ccc(-c2cc(C(=O)N/N=C/c3c(C)nn(-c4ccccc4)c3C)n[nH]2)s1	?	-31%	1.6µM*	13µM*	1.8µM*	·
COC(=O)c1nc(N2CCN(S(=O)(=O)c3ccc(C)cc3)CC2)c2ccccc2n1	·	·	3%	·	11%	·
COC(=O)[C@@H]1CCCN1C(=O)c1c(OC)cc(=O)n2c1CCN(Cc1ccc3nsnc3c1)CC2	i	·	·	·	·	·
CCN=C1S/C(=C\c2ccc(O)c(OCC)c2)C(=O)N1CC	i	-50%	-18%	-15%	-24%	5%
SMILES	S2 tox	HepG2 viability	HT1080-NT tox	TGFb inhibitor	HT1080 IDH1KD tx	ATXN2 expr inh
CCOC(=O)C1CCCN(C(=O)c2cc3c(-c4cccc(OC)c4)nn(C)c3s2)C1 (stereo not drawn)	i	-9%	?	-5%	18µM*	-29%
CCOC(=O)C1=C(C)NC2=C(C(=O)OC2)C1c1ccccc1 (stereo not drawn)	i	-17%	?	-25%	21µM*	-5%
COc1ccc(C2N=C(Nc3nc4ccccc4o3)NC3=C2C(=O)CC(C)(C)C3)cc1 (stereo not drawn)	·	10%	·	18%	·	·
Cc1cccc(Cn2cnc3c(cnn3C(C)(C)C)c2=O)c1	·	-66%	·	?	·	·
CCOC(=O)c1c(C)[nH]c(C(=O)N/N=C\c2ccccc2O)c1C	?	-33%	7.3µM*	-33%	5.8µM*	?
COc1ccc(C2=Nn3c(nnc3-c3ccccc3F)SC2)cc1OC1CCCC1	?	-67%	·	13µM*	·	-58%
Cc1cccc(CS(=O)(=O)c2nnc([C@H](Cc3ccccc3)NC(=O)OC(C)(C)C)o2)c1	8.9µM*	-101%	5µM*	?	2.8µM*	7.9µM*
Cc1ccc(Nc2nc(Nc3ccc(C)cc3)nc(SC3=NCCS3)n2)cc1	?	-26%	10µM*	?	?	-27%
COc1cccc(NC(=O)Cn2cc(C=O)c3ccccc32)c1	i	-49%	-26%	?	-14%	-16%
CC(NC(=O)COC(=O)C1CCN(c2ccc(C(F)(F)F)cn2)CC1)c1ccc(F)cc1 (stereo not drawn)	i	10%	0%	3%	-8%	·
Cc1ccc(NC(=O)Cn2cc(C=O)c3ccccc32)cc1	i	-29%	-15%	7.9µM*	0%	-9%
CCCCc1c(-c2ccccc2OC)ncn1Cc1ccc(-c2ccccc2)cc1	·	·	?	·	?	25µM*
C/C(=N/Nc1ccnc2cc(Cl)ccc12)c1ccc(O)cc1	?	-97%	-8%	?	-4%	-34%
N[C@@]1(C(=O)O)CS(=O)(=O)[C@H]2[C@H](C(=O)O)[C@H]21	·	·	·	·	·	-13%
Cc1cc(C(=O)NCCN2Cc3ccccc3OC(c3ccccc3F)C2)no1 (stereo not drawn)	i	·	·	·	·	·
CCOC(=O)C1=C(N)Oc2ccc3ccccc3c2C1c1cccc(O)c1 (stereo not drawn)	?	-93%	-4%	11µM*	-16%	?
